# From PubChem BioAssay AID2642 (Johns Hopkins Ion Channel Center, 2010)
# The campaign covered roughly 310,000 compounds. About 3,900 (1.3%) were called active.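 How the source made its calls: active means compounds whose thallium flux B-score, printed positive for inhibition, exceeds three library SD while starting fluorescence stays within three; inactive means the rest.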 The entries come from a sample that favours actives as a whole.
# Target: Potassium voltage-gated channel subfamily KQT member 1 (Homo sapiens) (UniProt P51787)
# Assay: inhibitors of human KCNQ1 channel, primary screen, cell-based, thallium flux, high-throughput (AID 2642);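 further: channel opened by potassium depolarization with thallium stimulus after 20 min compound exposure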
# Settings: CHO-K1 KCNQ1, FluxOR thallium flux fluorescence, at 10 µM; hits give high values
# Potassium voltage-gated channel subfamily KQT member 1 (Homo sapiens), sequence (P51787 whole entry, looked up): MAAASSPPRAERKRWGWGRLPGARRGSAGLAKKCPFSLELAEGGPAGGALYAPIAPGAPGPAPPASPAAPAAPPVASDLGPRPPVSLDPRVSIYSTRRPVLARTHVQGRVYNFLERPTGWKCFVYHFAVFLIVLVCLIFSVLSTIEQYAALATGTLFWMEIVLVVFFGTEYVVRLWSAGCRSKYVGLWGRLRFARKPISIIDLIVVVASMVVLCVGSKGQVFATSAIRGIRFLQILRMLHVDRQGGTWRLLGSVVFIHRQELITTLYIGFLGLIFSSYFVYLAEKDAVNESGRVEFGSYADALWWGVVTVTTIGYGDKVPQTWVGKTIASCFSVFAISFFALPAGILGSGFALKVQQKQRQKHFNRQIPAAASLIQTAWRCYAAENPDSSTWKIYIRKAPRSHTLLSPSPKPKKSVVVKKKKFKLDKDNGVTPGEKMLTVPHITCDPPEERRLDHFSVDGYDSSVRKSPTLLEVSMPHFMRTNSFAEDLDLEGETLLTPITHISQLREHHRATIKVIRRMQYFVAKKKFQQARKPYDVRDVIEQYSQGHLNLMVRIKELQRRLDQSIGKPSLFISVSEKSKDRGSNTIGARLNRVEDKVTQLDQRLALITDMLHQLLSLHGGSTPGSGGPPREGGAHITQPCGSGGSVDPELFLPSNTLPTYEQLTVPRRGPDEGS
row,Structure (SMILES),B-score
1,Oc1ccc2ccc3cccc[n+]3c2c1,30 (active)
2,CSCCC(NS(=O)(=O)/C=C/c1ccccc1)C(=O)N1CCC(C)CC1 (stereo not drawn),inactive
3,COc1ccc(N2CCN(C(=O)/C(C#N)=C/c3ccccc3)CC2)cc1,inactive
4,Cc1ccc(C(=O)NCC(=O)NCc2cc(=O)n(C)c(=O)n2C)cc1,inactive
5,COc1ccc(S(=O)(=O)N(CC(=O)N/N=C/c2ccc(C(=O)O)cc2)Cc2ccccc2)cc1OC,inactive
6,COc1ccc(OC)c(Nc2nc3ccccc3n3cnnc23)c1,inactive
7,O=C(O)Cc1ccc(NC(=O)Nc2cccc3ccccc23)cc1,inactive
8,CCn1cc(CNC(=O)c2cc([N+](=O)[O-])c(C)c([N+](=O)[O-])c2)cn1,inactive
9,COc1ccccc1C1SCCN1C(=O)c1ccc([N+](=O)[O-])cc1 (stereo not drawn),inactive
10,CCN1CCN(C(=O)CN(C)S(=O)(=O)c2ccc3ccccc3c2)CC1,inactive
11,COc1ccc(-c2csc3ncnc(Oc4ccc5c(C)cc(=O)oc5c4)c23)cc1,inactive
12,CCN(c1ccc(NC(=O)COC(=O)CCc2nc3ccccc3n2-c2ccccc2)cc1)C(C)C,inactive
13,O=C(CN1C(=O)NC2(CCCCCC2)C1=O)NC1CC1,inactive
14,Cc1cc(=O)n2nc(N3CCCC(C(=O)NCc4ccc(Cl)cc4)C3)sc2n1 (stereo not drawn),inactive
15,COC(=O)c1cc(NC(=O)c2ccco2)ccc1N1CCOCC1,inactive
16,COc1cccc(OCC(O)CNC(=O)c2oc3c(C)c(C)ccc3c2C)c1 (stereo not drawn),inactive
17,Cc1cc(C(C)(C)C)oc1C(=O)N(CC(=O)NC1CCCC1)Cc1ccc(Cl)cc1,inactive
18,OCCC1CN(Cc2cccc(O)c2)CCN1CCc1ccccc1 (stereo not drawn),inactive
19,Cc1cccc(CSc2ccc(-c3cccs3)nn2)c1,7 (active)
20,O=C(O)c1ccc2c(=O)n3c(nc2c1)/C(=C/c1ccc(Cl)c([N+](=O)[O-])c1)CC3,inactive
21,COc1ccccc1C(=O)NCCC(=O)NC(C)CCc1ccccc1 (stereo not drawn),inactive
22,Cc1ccccc1C(=O)OC1OC(=O)C(Cl)=C1Nc1ccccc1 (stereo not drawn),11 (active)
23,Cc1cccc(NC(=S)Nc2ccc(Br)cc2)c1,6 (active)
24,Cc1onc(-c2ccccc2)c1C(=O)NNC(=S)NC(=O)c1ccc(F)cc1,inactive
25,COc1cnn(-c2ccc([N+](=O)[O-])cc2)c(=O)c1Cl,inactive
26,COc1cccc(NC(=S)NCc2ccco2)c1,inactive
27,c1ccc(C2=Nc3cccc4cccc(c34)N2)cc1,inactive

row,Structure (SMILES),B-score
1,COc1cc(/C=C2\CCCc3c2nc2ccccc2c3C(=O)O)cc(Cl)c1O,inactive
2,Cc1ccccc1C(=O)NCC(c1ccco1)N1CCc2ccccc21 (stereo not drawn),inactive
3,S=C(Nc1cccc(Cl)c1)Nc1ccc2c(c1)OCCO2,8 (active)
4,O=C(CCc1ccccc1)Nc1ncc([N+](=O)[O-])s1,inactive
5,N#C/C(=C/c1ccc(N2CCCCC2)o1)C(=O)NCCc1c[nH]c2ccccc12,7 (active)
6,O=C(O)CCC(=O)NCc1ccc2[nH]c3c(c2c1)CCCC3,inactive
7,Cn1nc(C(F)(F)F)cc1C(=O)O,inactive
8,CCOC(=O)c1oc2ccccc2c1NC(=O)c1cccs1,inactive
9,Cc1nc(-c2ccc(F)cc2)c(CC(=O)Nc2cccc(S(=O)(=O)N3CCOCC3)c2)s1,inactive
10,COc1ccc(NC(=O)C2=CC(c3ccc(OC)c(OC)c3)=NS(=O)(=O)N2C)cc1,inactive
11,N=c1c2c(-c3ccccc3)c(-c3ccccc3)n(Cc3ccccc3)c2ncn1CCCO,10 (active)
12,Fc1ccc(N2N=C(c3cccs3)CC2c2ccco2)c(F)c1 (stereo not drawn),6 (active)
13,CC(C)/C=N/NC(=O)c1cc(Br)ccc1O,inactive
14,CCOC(=O)c1cc(C)sc1NC(=O)C1CCC1,inactive
15,COc1ccc(CN(C)C(C)C(=O)NC2CCCc3ccccc32)cc1 (stereo not drawn),inactive
16,CC(C)(O)C#Cc1ncc(C(F)(F)F)cc1Cl,inactive
17,CCOC(=O)c1sc(=NC(=O)c2ccc(Br)cc2)n(C)c1C,inactive
18,CCc1ccc(-c2nn(-c3ccccc3)cc2CSC(=N)N)cc1,14 (active)
19,O=S(=O)(c1ccccc1)c1nc(Cc2ccccc2)oc1N1CCOCC1,inactive
20,CCOC(=O)C1CCN(c2ncnc3c2c(-c2ccccc2)cn3-c2ccc(C)cc2)CC1,inactive
21,COc1cccc(COC(=O)C2CCN(S(=O)(=O)c3cccs3)CC2)c1OC,inactive
22,CCCc1nc(NCc2ccc3c(c2)OCO3)c2nnn(Cc3ccccc3Cl)c2n1,inactive
23,CCOC(=O)C1CCN(c2ncnc3c2oc2ccc(Br)cc23)CC1,9 (active)
24,O=C1CCCN1CCCNC(=S)Nc1ccc(F)c(Cl)c1,7 (active)
25,Cc1ccc2nc(Nc3ccccc3)cc(C)c2c1,inactive
26,CCOc1ccc(CN2CCCN(C)CC2)cc1,inactive
